# Source: PubChem BioAssay
# Target: Follistatin-related protein 3 (Homo sapiens) (UniProt O95633)
# Test: FSTL3 binders on small-molecule microarrays, primary screen, biochemical, small-molecule microarray, 635 nm fluorescence (AID 1105);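 also: score merges emission near 667 nm and signal to noise per printed spot across three slides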
# Details: FSTL3 binding, higher = more signal
# Follistatin-related protein 3 (Homo sapiens), sequence (O95633 whole entry, looked up): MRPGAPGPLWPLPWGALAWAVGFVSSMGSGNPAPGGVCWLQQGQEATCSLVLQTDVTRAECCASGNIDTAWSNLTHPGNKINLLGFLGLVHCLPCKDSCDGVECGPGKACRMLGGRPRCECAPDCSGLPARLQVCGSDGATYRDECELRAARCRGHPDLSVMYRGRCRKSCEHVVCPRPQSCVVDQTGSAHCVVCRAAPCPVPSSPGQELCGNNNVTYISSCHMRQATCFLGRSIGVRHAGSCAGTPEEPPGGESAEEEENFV
row,SMILES,composite z-score
1,CO[C@H]1O[C@H](CO)[C@@H](OC(=O)Nc2ccc3c(c2)OCO3)[C@H](OC(=O)Nc2ccc3c(c2)OCO3)[C@@H]1OC(=O)Nc1ccc2c(c1)OCO2,1.41
2,CCCC1(C(=O)OC)C=C2C(=C(C)C(=O)C2C)CN1 (stereo not given),-0.105
3,CO[C@H]1O[C@H](CO)[C@@H](OC(=O)Nc2ccccc2)[C@H](OC(=O)c2cc3ccccc3[nH]2)[C@H]1OC(=O)c1cc2ccccc2[nH]1,0.306
4,O=C1O[C@H](c2ccccc2)[C@H](c2ccccc2)N2[C@H]1[C@@H](C(=O)O)[C@]1(C(=O)Nc3ccc(C#CCCO)cc31)[C@H]2c1ccccc1OCCO,-0.224
5,CCCCC[C@H]1OC[C@@]23C=C(Br)[C@@H](CC12)[C@@]1(CO1)C3=O (stereo not given in full),-0.0915
6,CCCCN1CC=CC23O[C@@H]4/C=C\CCC(C)OC(=O)C4[C@H]2C(=O)N(CCCO)[C@@H]3C1=O (stereo not given in full),-1.04
7,CC[C@@H]1C=C(C(=O)O)[C@H](c2ccc(C#N)cc2)N1S(=O)(=O)c1ccc(C)cc1,-0.406
8,O=C1[C@H]2C=C(I)[C@H](C[C@@H]2OCCOCCO)[C@@]12CO2,1.12
9,COCCOC(=O)N1C(=O)[C@@]2(c3cc(C#CC4=CCCCC4)ccc31)[C@H](C(=O)Nc1nc3ccccc3s1)[C@H]1C(=O)O[C@H](c3ccccc3)[C@H](c3ccccc3)N1[C@@H]2c1ccc(O)cc1,0.918
10,COc1ccc([C@H]2OC[C@@H]3C[C@H](Cc4ccccc4)C(=O)N32)cc1,0.401
11,NC(=O)NCC#Cc1ccc2c(c1)[C@]1(C(=O)N2)[C@H](c2ccccc2OCCO)N2[C@H](c3ccccc3)[C@H](c3ccccc3)OC(=O)[C@H]2[C@@H]1C(=O)O,-0.085
12,CC1CC/C=C\[C@H]2OC34C=CCN(c5ccc(Cl)cc5)C(=O)[C@H]3N(C(C)CO)C(=O)[C@]4(C)C2C(=O)O1 (stereo not given in full),-1.43
13,CCOC(=O)C1=C[C@@H](C(C)C)N(S(=O)(=O)c2ccc(C)cc2)[C@H]1c1ccc(C(F)(F)F)cc1,1.39
14,OCCCC1=CC(c2ccc(CN3CCCC3)cc2)N(Cc2cc3c(cc2Br)OCO3)CC1 (stereo not given),0.809
15,CCCCCCCCCC(O)C1C=CC2C(=O)N(c3ccccc3)C(=O)C2N1Nc1cc(OC)c(OC)c(OC)c1 (stereo not given),-0.246
16,COCCCNC(=O)[C@@]1(CCC(=O)OC(C)(C)C)N=C(c2ccc(OCCCO)cc2)O[C@H]1c1ccccc1N=[N+]=[N-],0.209
17,COc1cc(OC)c(C(O)C2C=CC3C(=O)N(Cc4ccccc4)C(=O)C3N2n2cnnc2)cc1Br (stereo not given),0.777
18,C[N+](C)(C)CCCC[C@@H]1NC(=O)[C@@H]2C[C@H](C(=O)NCCCCCCN)[C@H](c3cccc(OCCO)c3)N2C1=O,0.776

row,SMILES,composite z-score
1,O=C1C2C=CC(C(O)C3CC=CCC3)N(Nc3ccccc3)C2C(=O)N1c1ccccc1 (stereo not given),1.03
2,C=CCNC(=O)[C@H]1[C@@H]2C(=O)O[C@@H](c3ccccc3)[C@@H](c3ccccc3)N2[C@@H](c2ccccc2OCCO)[C@]12C(=O)N(C(=O)OCCOC)c1ccc(C#CC3(O)CCCCCC3)cc12,0.502
3,COCCOC(=O)N1C(=O)[C@@]2(c3cc(C#CC4=CCCCC4)ccc31)[C@H](c1ccccc1OCCO)N1[C@H](c3ccccc3)[C@H](c3ccccc3)OC(=O)[C@H]1[C@@H]2C(=O)NC[C@H](O)c1ccccc1,1.42
4,CCCC[C@@H](O)C1=C(COc2ccccc2)C[C@H]2C(=O)N(Cc3ccccc3)C(=O)[C@H]2[C@H]1CO,0.78
5,O=C1OCCC/C=C\[C@H]2OC34C=CCN(c5ccc6ccccc6c5)C(=O)[C@H]3N(CCO)C(=O)[C@@H]4C12 (stereo not given in full),-1.59
6,COC(=O)c1c(CC[C@@H](CO)NC(=O)N[C@@H](C)Cn2cc(-c3ccccn3)nn2)oc(C(C)=O)c1C(=O)OC,0.454
7,CC(C)C[C@@H]1NC(=O)[C@@H]2C[C@H](C(=O)NCCCCCCN)[C@H](c3cccc(OCCO)c3)N2C1=O,1.08
8,[N-]=[N+]=Nc1ccccc1C[C@@]1(C(=O)N2CCOCC2)N=C(c2ccc(OCCCO)cc2)O[C@@H]1c1ccccc1,1.25
9,CCOC(=O)C[C@H]1[C@H](OC(=O)c2cc3ccccc3oc2=O)[C@@H](NC(=O)CC(C)C)c2cc(OCCCO)ccc2N1C(=O)c1ccc2ccccc2n1,1.14
10,Cc1ccc(NN2C(C(O)c3c(F)cccc3Cl)C=CC3C(=O)N(C4CCCCC4)C(=O)C32)cc1 (stereo not given),0.716
11,O=C1O[C@@H](c2ccccc2)[C@@H](c2ccccc2)N2[C@@H](c3ccc(OCCO)cc3)[C@]3(C(=O)Nc4ccc(C#CC5=CCCCC5)cc43)[C@@H](C(=O)NC[C@H](O)c3ccccc3)[C@H]12,1.4
12,CCCN1C(=O)[C@]2(Cc3ccccc31)N=C(c1ccc(OCCCO)cc1)O[C@@H]2c1ccccc1,0.515
13,C[N+](C)(C)CCCCCCNC(=O)[C@@H]1C[C@@H]2C(=O)N3CCC[C@H]3C(=O)N2[C@@H]1c1ccc(O)cc1,1.46
14,CCOC(=O)C[C@H]1[C@H](OC(=O)c2ccc(C(=O)c3ccccc3)cc2)[C@@H](NC(=O)CC(C)C)c2cc(OCCCO)ccc2N1C(=O)c1ccccc1,1.17
15,CC1CC/C=C\[C@H]2OC34C=CCN(C(C)C)C(=O)[C@H]3N(CCO)C(=O)[C@@H]4C2C(=O)O1 (stereo not given in full),-1.28
16,[N-]=[N+]=Nc1ccccc1C[C@]1(C(=O)N2CCOCC2)COC(c2ccc(OCCCO)cc2)=N1,0.634
17,CCCCCCc1nc(Cc2cc(OC)c(OC)c(OC)c2)cc2c1[Si](C(C)C)(C(C)C)OC2,0.494
